Reference: PubChem BioAssay (NCATS)
Where “and” joins values, the source holds several entries; their conditions need not be identical. Equal values may be shown once. Results filed as inconclusive are left out. Calls of active or inactive are those of the source. Calls follow the shape of the dose curve; as a rule, active = well fitted curve in the direction sought with a large enough effect; inconclusive = small, poorly fitted or top-dose-only effect, or another doubt; inactive = no such curve, though single readings can be large; an effect the other way counts as inactive or inconclusive.

Tests used:
[1] = Viability qHTS for spleen associated tyrosine kinase inhibitor (SYKi) naive MV4-11 cells (AID 1963823); conditions: MV4-11 AML viability, CellTiter-Glo luminescence, 72 h; series mostly up to 45 µM; also: nearly all actives have a fitted effect of over 40% in size; also: potency is read from the fitted curve at half-maximal effect
Method in brief: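 qHTS, SYK inhibitor-naive MV4-11; 500 cells/well; 72 hr compound exposure, 37 C; CellTiter-Glo added, 10 min RT; luminescence read.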

[2] = Quantitative highthroughput screen to assess conditional lethalithy of NOMO1 cells grown in RPMI1640 with untreated serum (RPMI+s) (AID 1963876); conditions: NOMO1 AML cells in RPMI+serum, CellTiter-Glo viability, 48 h; series mostly up to 45.8 µM; also: nearly all actives have a fitted effect of over 35% in size; also: potency is read from the fitted curve at half-maximal effect;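 as to Viability: 100% = DMSO wells and 0% = empty wells without cells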
Method in brief: (§1)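 Each medium arm—HPLM with 10% dialyzed FBS, or RPMI1640 with 5 mM glucose and 10% untreated or dialyzed FBS—was screened against an 11-point, 3-fold compound titration for 48 h at 37 °C, with CellTiter-Glo luminescence as endpoint.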

[3] = Quantitative highthroughput screen to assess conditional lethalithy of NOMO1 cells grown in Human Plasma-Like Medium with dialyzed fetal bovine serum (HPLM+ds) (AID 1963878); conditions: NOMO1 AML cells in HPLM+ds, CellTiter-Glo viability, 48 h; series mostly up to 45.8 µM; also: nearly all actives have a fitted effect of over 35% in size; also: potency is read from the fitted curve at half-maximal effect;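 as to Viability: 100% = DMSO wells and 0% = empty wells on each plate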
Method in brief: as §1

[4] = Quantitative highthroughput screen to assess conditional lethalithy of P12 Ichikawa cells grown in Human Plasma-Like Medium with dialyzed fetal bovine serum (HPLM+ds) (AID 1963879); conditions: ATP luminescence, 48 h; Potency: viability; series mostly up to 45.8 µM; also: nearly all actives have a fitted effect of over 35% in size; also: potency is read from the fitted curve at half-maximal effect
Method in brief: as §1

[5] = Quantitative highthroughput screen to assess conditional lethalithy of P12 Ichikawa cells grown in RPMI1640 with dialyzed fetal bovine serum (RPMI+ds) (AID 1963880); conditions: ATP luminescence, 48 h; Potency: P12-Ichikawa viability; series mostly up to 45.8 µM; also: nearly all actives have a fitted effect of over 35% in size; also: potency is read from the fitted curve at half-maximal effect;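 as to Viability: 100% = DMSO wells and 0% = empty wells on each plate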
Method in brief: as §1

[6] = Quantitative highthroughput screen to assess conditional lethalithy of P12 Ichikawa cells grown in RPMI1640 with untreated serum (RPMI+s) (AID 1963881); conditions: ATP luminescence, 48 h; Potency: viability; series mostly up to 45.8 µM; also: nearly all actives have a fitted effect of over 35% in size; also: potency is read from the fitted curve at half-maximal effect;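 as to Viability: 100% = DMSO wells and 0% = empty wells without cells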
Method in brief: as §1

[7] = Quantitative highthroughput screen to assess conditional lethalithy of SEM cells grown in Human Plasma-Like Medium with dialyzed fetal bovine serum (HPLM+ds) (AID 1963882); conditions: SEM B-ALL cells in HPLM+ds, CellTiter-Glo viability, 48 h; series mostly up to 45.8 µM; also: nearly all actives have a fitted effect of over 35% in size; also: potency is read from the fitted curve at half-maximal effect
Method in brief: as §1

[8] = Quantitative highthroughput screen to assess conditional lethalithy of SEM cells grown in RPMI1640 with unreated serum (RPMI+s) (AID 1963883); conditions: SEM B-ALL cells, CellTiter-Glo viability, 48 h; series mostly up to 45.8 µM; also: nearly all actives have a fitted effect of over 35% in size; also: potency is read from the fitted curve at half-maximal effect;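 as to Viability: 100% = DMSO wells and 0% = empty wells without cells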
Method in brief: as §1

[9] = Quantitative highthroughput screen to assess conditional lethalithy of SEM cells grown in RPMI1640 with dialyzed fetal bovine serum (RPMI+ds) (AID 1963884); conditions: SEM B-ALL cells, RPMI+dialyzed FBS, CellTiter-Glo viability, 48 h; series mostly up to 45.8 µM; also: nearly all actives have a fitted effect of over 35% in size; also: potency is read from the fitted curve at half-maximal effect;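 as to Viability: 100% = DMSO control wells and 0% = empty wells without cells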
Method in brief: as §1

[10] = Cellular viability qHTS for adrenocortical cancer (ACC) cell line SW-13 (AID 1963989); conditions: SW-13 ACC cells viability, CellTiter-Glo, 48 h; activity (max response): hits give low values; also: nearly all actives have a fitted effect of over 65% in size; also: potency is read from the fitted curve at half-maximal effect;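 as to activity (max response): cells grown in serum-free medium with ITS supplement; % is scaled to controls: 0 for no effect and ±100 for the full control effect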
Method in brief: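 Viability was read as CellTiter-Glo luminescence after 48 h compound treatment (up to 46 uM final) of SW-13 cells grown serum-free; titration curves were fit with a four-parameter logistic model to give IC50 and efficacy.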

[11] = Cellular viability qHTS for adrenocortical cancer (ACC) cell line NCI-H295R (AID 1963990); conditions: CellTiter-Glo ATP luminescence, 48 h; series mostly up to 46.1 µM; also: nearly all actives have a fitted effect of over 60% in size; also: potency is read from the fitted curve at half-maximal effect
Method in brief: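 CellTiter-Glo ATP luminescence, read 48 h after compound addition, measured viability of NCI-H295R adrenocortical cells grown serum-free with ITS. Final concentrations spanned up to 46 uM. Data normalized to DMSO and doxorubicin, fitted for IC50 and maximal response.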

[12] = Quantitative highthroughput screen to assess conditional lethalithy of NOMO1 cells grown in RPMI1640 with dialyzed fetal bovine serum (RPMI+ds) (AID 1963877); conditions: NOMO1 in RPMI+dialyzed FBS viability, ATP luminescence, 48 h; series mostly up to 45.8 µM;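 also: 100% = DMSO control wells and 0% = empty wells; nearly all actives have a fitted effect of over 30% in size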
Method in brief: as §1

CN1CCN2c3ncccc3Cc3ccccc3C2C1 (centres undefined)
inactive: Potency [1] | Potency [2] | Potency [3] | Potency [4] | Potency [5] | Potency [6] | Potency [7] | Potency [8] | Potency [9] | activity (max response) [10] -3.47% | Potency [11]

Cc1cccc(Nc2ccncc2S(=O)(=O)NC(=O)NC(C)C)c1
inactive: Potency [1] | Potency [2] | Potency [12] | Potency [4] | Potency [5] | Potency [6] | Potency [7] | Potency [8] | Potency [9] | activity (max response) [10] -3.35% | Potency [11]

Cc1ccccc1C(OCCN(C)C)c1ccccc1 (centres undefined)
inactive: Potency [1] | Potency [2] | Potency [12] | Potency [5] | Potency [6] | Potency [7] | activity (max response) [10] 14.3% | Potency [11]

CN(C)c1cccc(-c2c3c(=O)n(-c4ccccc4Cl)[nH]c3cc(=O)n2C)c1
active: Potency [2] 933 nM | Potency [3] 588 nM | Potency [4] 831 nM | Potency [6] 1050 nM | Potency [7] 1050 nM | Potency [8] 1050 nM
inactive: Potency [1] | activity (max response) [10] -1.86% | Potency [11]

CC(=O)N(C)C1(c2ccccc2)CCN(CCC[C@]2(c3ccc(Cl)c(Cl)c3)CCCN(C(=O)c3ccccc3)C2)CC1
active: Potency [1] 4.11 µM | Potency [2] 1870 nM | Potency [3] 526 nM | Potency [6] 7430 nM | Potency [7] 662 nM | Potency [8] 743 nM | Potency [9] 1050 nM

Cc1cc2nc3c(=O)[nH]c(=O)nc-3n(CC(O)C(O)C(O)CO)c2cc1C (centres undefined)
inactive: Potency [1] | Potency [2] | Potency [12] | Potency [4] | Potency [5] | Potency [6] | Potency [7] | Potency [8] | Potency [9] | activity (max response) [10] 9.67% | Potency [11]

COc1cc(F)c(F)c(Nc2ccc(I)cc2F)c1NS(=O)(=O)C1(C[C@H](O)CO)CC1
active: Potency [1] 0.332 µM | Potency [8] 20900 nM | Potency [10] 14.1 µM | Potency [11] 20000 nM
inactive: Potency [2] | Potency [12] | Potency [6]

CC(=O)[C@@]1(O)CC[C@H]2[C@@H]3C[C@H](C)C4=CC(=O)C=C[C@]4(C)[C@@]3(F)[C@@H](O)C[C@@]21C
inactive: Potency [1] | activity (max response) [10] 3.6%

C=CC(=O)N1CCC(CNc2ncnc(N)c2-c2ccc(Oc3ccccc3)cc2)CC1
active: Potency [1] 5.9 µM
inactive: activity (max response) [10] -22.9%

Cc1cc2nc3c(=O)[nH]c(=O)nc-3n(C[C@H](O)[C@H](O)[C@H](O)CO)c2cc1C
inactive: Potency [1] | activity (max response) [10] 8.72%

Cc1c(-c2cnccn2)ssc1=S
inactive: activity (max response) [10] -8.54%
active: Potency [1] 4.17 µM

COC(=O)[C@@H]1[C@H]2C[C@H]3c4[nH]c5ccccc5c4CCN3C[C@@H]2CC[C@@H]1O
inactive: Potency [1] | activity (max response) [10] -16.5%

CCCC(=O)OCOC(=O)C1=C(C)NC(C)=C(C(=O)OC)C1c1cccc(Cl)c1Cl (centres undefined)
inactive: Potency [1] | activity (max response) [10] 6.2%

O=C1c2ccccc2S(=O)(=O)N1CCCCN1CCN(c2ncccn2)CC1
inactive: Potency [1] | activity (max response) [10] -8.3%

Cc1ccc(Nc2nccc(N(C)c3ccc4c(C)n(C)nc4c3)n2)cc1S(N)(=O)=O
active: Potency [1] 0.742 µM | Potency [7] 16600 nM | Potency [8] 14800 nM | Potency [9] 14800 nM
inactive: activity (max response) [10] -20.1% | Potency [11]

CCOC(=O)C1=C[C@]2(CC)CCCN3CCc4c(n1c1ccccc41)[C@@H]32
inactive: Potency [4] | Potency [7] | Potency [9]
active: Potency [1] 13.3 µM

CC1(C)OCCn2c1nc1c(N3CCOCC3)nc(-c3cnc(N)nc3)nc12
active: Potency [1] 1.32 µM
inactive: activity (max response) [10] -17.2%

O=C(O)Cc1ccc(OCCNC[C@H](O)c2ccccc2)cc1
inactive: Potency [1] | activity (max response) [10] 0.46%

CC(C)(C)C(=O)N1N=CC[C@H]1c1ccccc1
inactive: activity (max response) [10] 3.19%
active: Potency [1] 2.35 µM

NC(=O)c1ccc2[nH]ccc2c1
active: Potency [9] 18700 nM
inactive: Potency [1] | activity (max response) [10] -8.13% | Potency [11]

COc1ccc2cc3[n+](cc2c1OC)CCc1cc2c(cc1-3)OCO2
inactive: Potency [11]
active: Potency [1] 4.22 µM and 1.48 µM | Potency [4] 18700 nM | Potency [6] 18700 nM | Potency [8] 20900 nM | Potency [9] 18700 nM | Potency [10] 10.3 µM and 8.91 µM

O=C(O)c1ccc(CCCc2ccc(OCCc3ccc(F)cc3)cc2)o1
active: Potency [1] 5.17 µM | Potency [10] 17.8 µM

O=C(Nc1ccc(OC(F)(F)F)cc1)c1sccc1NCc1ccnc2ccccc12
inactive: activity (max response) [10] -29.8%
active: Potency [1] 5.25 µM and 5.17 µM | Potency [4] 469 nM | Potency [5] 2350 nM | Potency [6] 2350 nM | Potency [7] 2960 nM | Potency [8] 2960 nM | Potency [9] 7430 nM

CSCC[C@H](NC(=O)[C@H](Cc1c[nH]c2ccccc12)NC(=O)CCNC(=O)OC(C)(C)C)C(=O)N[C@@H](CC(=O)O)C(=O)N[C@@H](Cc1ccccc1)C(N)=O
inactive: Potency [1] | activity (max response) [10] 1.93%

C[C@]1(c2nc3c(C(N)=O)cccc3[nH]2)CCCN1
inactive: Potency [1] | Potency [4] | Potency [7] | Potency [11]

COc1ccc(C=Cc2cc(OC)c(OC)c(OC)c2)cc1NC(=O)[C@H](N)CO
active: Potency [1] 0.0332 µM | Potency [5] 46.9 nM | Potency [6] 16.6 nM | Potency [7] 26.4 nM | Potency [8] 20.9 nM | Potency [9] 29.6 nM | Potency [10] 0.126 µM | Potency [11] 199 nM
